Compounds without any hit were thinned out: in the full panel of roughly 83,000, 20% have a hit.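 Interpretation: 100, growth as untreated; towards 0, rising growth inhibition; 0, no net growth; 0 to -100, cell death. Compounds scoring below 10 were considered active.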 Activity calls are given as the source filed them.
System: ACHN renal
Experiment: NCI-60 one-dose screen, 48 h (100 = growth as untreated, 0 = no growth, -100 = all killed)
Settings: 10 µM unless noted

Row | SMILES | growth
1 | COc1cc(CNS(=O)(=O)c2ccc(C)cc2)ccc1OCc1cn(-c2ccc(Br)cc2)nn1 | 98.4% (inactive)
2 | Cc1ccc(Cl)cc1Nc1nc(C(F)(F)F)ccc1C(=O)N/N=C/c1cccnc1 | 10.2% (inactive)
3 | COc1cc2c(c(OC)c1OC)-c1ccc(OC)c(=O)cc1[C@@H](NC(=O)CCl)CC2 | 25.4% (inactive)
4 | Fc1ccc(Nc2nc3nonc3nc2Nc2ccc(I)cc2)cc1 | 4.53% (active)
5 | CO[C@H]1/C=C(/C)CCC[C@H](C)[C@H](O)[C@@H](C)C(=O)C(C)(C)[C@@H](O)CC(=O)O[C@@H]1/C(C)=C/c1csc(C)n1 | 50% (inactive)
6 | COCCn1c(-c2csc(-c3cn(C)c4ccc(OC)cc34)n2)cc2cccnc21 | 70.9% (inactive)
7 | CCNc1nc(-c2ccc(Cl)c(OC)c2)c(-c2ccnc(NCCCNS(=O)(=O)c3ccc(Cl)cc3)n2)s1 | 74.1% (inactive)
8 | O=C1COCCN1c1ccc(Nc2nc(Cl)nc(OCc3cn(Cc4ccccc4)nn3)n2)cc1 | 101% (inactive)
9 | N#Cc1c(-c2ccc(Cl)cc2)nc(SCC(=O)NC2=NN=C(c3ccccc3)CS2)[nH]c1=O | 88.9% (inactive)
10 | Cc1cc2c(O)c(-c3cccc(Cl)c3)c3sc(=O)oc3c2cc1C | 44.5% (inactive)
11 | CC1=C(CCC(C)N(C)Cc2ccc(OCCCN3CCCC3)cc2)C(C)(C)CCC1 (stereo not given) | 36.8% (inactive)
12 | N#Cc1cccc(-c2c(-c3ccc4ccccc4c3)oc3ccccc3c2=O)c1 | 55.9% (inactive)
13 | Cc1nc2sc(C(=O)Nc3ccccc3)c(N)c2cc1C(=O)c1ccccc1 | 51.7% (inactive)
14 | O=C(O)CNC1=C(Cl)C(=O)c2ccccc2C1=O | 91.2% (inactive)
15 | CCCCCC(=O)OCC(=O)O[C@@H]1C[C@]2(C(C)C)O[C@@]1(C)[C@@H]1CC[C@@H](C)[C@H]1[C@@H]2OC(=O)/C=C/c1ccccc1 | -24.2% (active)
16 | CN1C(=O)/C(=C/c2ccc(C(=O)Nc3ncc(Cc4ccc(Cl)cc4)s3)cc2)SC1=S | 29.2% (inactive)
17 | C#CCOc1ccc2ncnc(Nc3cccc(NC(=O)C=C)c3)c2c1 | 45.8% (inactive)
18 | CN(CCOc1ccc(C#N)cc1)CCOc1ccc(C#N)cc1 | 83.6% (inactive)
19 | CCOC(=O)c1c(NC(=O)c2ccc(C(C)C)cc2)sc2c(CN(C)C)c(O)ccc12 | 37.8% (inactive)
20 | COC(=O)c1c2c(c[n+]([O-])c1C)C(=O)C(NCc1ccccc1)=CC2=O | -18.4% (active)

Row | SMILES | growth
21 | Nc1ncnc2c1N=C(c1ccc3c(c1)OCO3)CC(c1ccc([N+](=O)[O-])cc1)N2 (stereo not given) | 82.4% (inactive)
22 | N#C/C(=C/c1ccc([N+](=O)[O-])cc1)n1nnc2cc(F)c(F)cc21 | 36.2% (inactive)
23 | CCN1CCN(c2cc(C(=O)Nc3nc(-c4cc(OC)c(OC)c(OC)c4)cs3)cc(C(F)(F)F)c2)CC1 | 73.2% (inactive)
24 | CN1CCN(c2ccc(C(=O)Nc3cccc(C#Cc4cccc5[nH]nc(N)c45)c3)cc2C(F)(F)F)CC1 | -46.2% (active)
25 | CN1CCN(c2ccc(NC(=O)c3cncnc3Nc3ccc(OCc4ccccn4)c(Cl)c3)cc2)CC1 | 51.8% (inactive)
26 | c1ccc(CNc2c3ccccc3nc3ccccc23)cc1 | 18.1% (inactive)
27 | C/C(=N\NC(=O)c1ccccc1O)c1cccc(/C(C)=N/NC(=O)c2ccccc2O)n1 | 39.7% (inactive)
28 | N#Cc1c(NC(=O)c2ccccc2)sc2c1CCC(=O)C2 | 5.88% (active)
29 | CCO/C=N/C1=C(C#N)C(c2ccc(OC)cc2)c2sc3c(F)cccc3c2O1 (stereo not given) | 48.1% (inactive)
30 | O=C(CI)NC1Oc2ccccc2-c2oc(=O)c(-c3ccccc3)cc21 (stereo not given) | -91.3% (active)
31 | Brc1ccc2[nH]cc(-c3nonc3-c3c[nH]c4ccccc34)c2c1 | 34.2% (inactive)
32 | Fc1ccc2[nH]cc(-c3nonc3-c3c[nH]c4ccc(Br)cc34)c2c1 | 23.3% (inactive)
33 | N#CC1C=CN(CC(N)=O)c2ccc3cccnc3c21 (stereo not given) | 104% (inactive)
34 | CCOC(=O)CSc1ncnc2c1c(-c1ccccc1)c(-c1ccccc1)n2-c1ccc(C)cc1 | 90.7% (inactive)
35 | O=C(Cn1c2c(c3ccccc31)CCCC2)Nc1ccc(-c2nc3ccccc3s2)cc1 | 112% (inactive)
36 | CC(C)=CCC[C@](C)(O)[C@H]1CC[C@]2(C)[C@@H]1CC[C@@H]1[C@@]3(C)Cc4nccnc4C(C)(C)[C@@H]3CC[C@]12C | 85% (inactive)
37 | COc1cc2oc(-c3cccc(NC(=O)c4cccc(Br)c4)c3)cc(=O)c2c(OC)c1OC | 44.1% (inactive)
38 | O=C(Nc1nc2ccc(F)cc2s1)c1cccnc1Nc1ccc(Cl)cc1 | 38.8% (inactive)
39 | Nc1c(C(=O)Nc2ccncc2)sc2nc3c(cc12)CCCCCC3 | 108% (inactive)
40 | CC1(C)c2[nH]c3ccccc3c2C[C@]2(C)[C@H]3CC=C4[C@@H]5C[C@@](C)(C(N)=O)CC[C@]5(C)CC[C@@]4(C)[C@]3(C)CC[C@@H]12 | 45.7% (inactive)

— PubChem BioAssay (NCI)
